Data reported in the supplement of paper PMC3334620.
The full ranking holds about 33,000 sequences; the median of “E-score (-0.5 to 0.5)” is about -0.013, and the highest 2% start at about 0.3. Many of the other results were omitted from the sample, so the highest values are more common in it than they were.

target: T1, Msn1 (UniProt P22148); assay: PBM E-score (8-mer binding enrichment) (E-score (-0.5 to 0.5)); higher = stronger / more preferred TF binding; details: protein concentration: 200 nM; construct: GST-full length
T1 sequence: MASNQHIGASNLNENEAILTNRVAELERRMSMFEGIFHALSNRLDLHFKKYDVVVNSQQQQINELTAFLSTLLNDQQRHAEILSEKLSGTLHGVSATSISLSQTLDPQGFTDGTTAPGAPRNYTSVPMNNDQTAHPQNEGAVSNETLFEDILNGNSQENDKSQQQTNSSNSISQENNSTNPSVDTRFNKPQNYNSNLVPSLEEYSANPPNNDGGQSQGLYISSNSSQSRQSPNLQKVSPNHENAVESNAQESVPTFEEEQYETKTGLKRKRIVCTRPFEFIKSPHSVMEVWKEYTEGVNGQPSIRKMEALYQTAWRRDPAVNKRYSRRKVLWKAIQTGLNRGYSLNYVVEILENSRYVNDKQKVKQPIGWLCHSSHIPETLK
Summary of the method: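 Universal all-10-mer Agilent arrays, fresh or stripped once, were converted to double-stranded form by primer extension. GST-tagged yeast transcription factors from PURExpress in vitro transcription/translation, full-length or DNA-binding domain only, were applied at about 100-200 nM and detected with fluorescent anti-GST. After masliner normalisation, the Universal PBM Analysis Suite scored each ungapped eight-base word together with its reverse complement by E-score.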

| Sequence | PBM E-score |
| --- | --- |
| CCGTCCAG | -0.00159 |
| TCCGGAGA | 0.0632 |
| TACATTAA | 0.277 |
| AACATGTG | 0.0694 |
| CATCAGTA | 0.0122 |
| ACATATCG | 0.231 |
| TACGACAA | 0.352 |
| CCCTCTTC | -0.288 |
| TACAAACA | 0.301 |
| GCAAATGA | -0.0127 |
| CCAAATGC | -0.0167 |
| ATTCGCTG | 0.00671 |
| ATGGGACA | 0.429 |
| CTTGTATC | 0.106 |
| ATCCGGGA | -0.0993 |
| CTCGCGAC | 0.0116 |
| ACAAACAG | 0.276 |
| ATGTCCTC | 0.481 |
| CCCGGACG | -0.156 |
| AGAGCTCT | -0.265 |
| CACAATTA | 0.128 |
| CCGGCTAG | -0.141 |
| AGGGACAA | 0.487 |
| CGGTATCC | -0.224 |
| ACAAGACA | 0.34 |

| Sequence | PBM E-score |
| --- | --- |
| AGGTACCA | -0.036 |
| AAATGTAG | -0.0386 |
| TCAGACCA | -0.0852 |
| AGCGTAGG | -0.267 |
| GACGGACA | 0.386 |
| AATCCAAG | 0.0229 |
| CTGGCGTA | -0.252 |
| GAGGGCCA | -0.104 |
| ACACATAG | 0.0311 |
| GGCGAAAA | 0.24 |
| CGCGGGCC | -0.105 |
| GCGTGTCC | 0.431 |
| ACATAAAT | 0.307 |
| AGTCTCAA | -0.0719 |
| CGGACATA | 0.469 |
| ATAATGTC | 0.427 |
| GCTACACC | -0.162 |
| AGACACAA | 0.332 |
| CGATAACC | 0.0193 |
| TAAATCCA | 0.0101 |
| GAGAAACC | -0.0447 |
| ATATTAAT | 0.243 |
| GACACGGC | 0.197 |
| AGATGTCC | 0.477 |
| ATCGTGCG | 0.306 |

| Sequence | PBM E-score |
| --- | --- |
| ATTTAATA | 0.336 |
| CGAATGAC | 0.258 |
| GTTGGAAA | 0.165 |
| TCATTTAA | 0.132 |
| ACAGCTCG | -0.137 |
| GTCCGGAC | 0.406 |
| CACAGACC | 0.0741 |
| GGTACAAC | 0.188 |
| CTTACTGC | -0.143 |
| AGTGTCCA | 0.219 |
| CATAGACC | -0.0541 |
| TAGCGTCA | -0.0365 |
| GCCAAAGC | -0.0464 |
| AAGTCGGA | 0.158 |
| CATGGACA | 0.47 |
| ACGAATCG | 0.0506 |
| AAGACACG | 0.248 |
| CGTTGTTC | 0.0573 |
| AACGAATA | -0.0354 |
| ACAAGTCC | 0.363 |
| CGACAAGC | -0.0394 |
| CATGGACG | 0.137 |
| AAGGACAA | 0.485 |
| GCACCGAA | 0.0642 |
| AGGGGACA | 0.386 |

| Sequence | PBM E-score |
| --- | --- |
| ACGACATA | 0.319 |
| CTCGCCCC | -0.302 |
| CCTGATAG | -0.222 |
| AACCGACC | -0.0206 |
| TGGCTACA | 0.0201 |
| CGCCAACG | -0.126 |
| CGTGACAA | 0.309 |
| CGAGGACA | 0.453 |
| AATTTTGC | 0.0375 |
| CGAAGCAC | 0.0622 |
| ATCGGACC | 0.0183 |
| CGCATGTA | 0.0633 |
| AGACAAGG | 0.162 |
| AAATATGT | 0.37 |
| AGCCCGCG | -0.185 |
| GCTTGTCC | 0.454 |
| AGTATGTG | 0.0347 |
| GTGTCACA | 0.261 |
| TCGGACAA | 0.457 |
| GGATCATA | -0.0918 |
| AGGGCCTC | -0.236 |
| TGGGGAAA | -0.0201 |
| TGGTCTAA | -0.0904 |
| CAGCACAG | 0.00522 |
| CATATTCC | 0.0363 |

| Sequence | PBM E-score |
| --- | --- |
| AGTGTCTG | 0.154 |
| ACGGACAT | 0.473 |
| ATTGTTCG | 0.259 |
| CGGACAAG | 0.418 |
| GCGGTCAC | -0.172 |
| AGCTCCTC | -0.315 |
| ATCTTTGG | -0.0763 |
| AAGTCCTA | 0.409 |
| AACGACAG | -0.0454 |
| CCTAGCTC | -0.148 |
| ACGGGACT | 0.0899 |
| CCACGACA | 0.179 |
| CTAGCCAA | 0.00535 |
| TACTTCAA | 0.16 |
| AGACATTG | 0.402 |
| AGGGACCT | -0.0323 |
| ATATTTTC | 0.226 |
| AGCGAATG | -0.207 |
| ATCTTGAG | 0.0323 |
| ACTGAACA | 0.0547 |
| AGCCTACA | -0.135 |
| GTACAATA | 0.332 |
| GGACATCC | 0.475 |
| CACCCAAC | -0.201 |
| ATGTCACA | 0.363 |

| Sequence | PBM E-score |
| --- | --- |
| ACAGTGCC | 0.063 |
| TAAGGACA | 0.481 |
| CACTAGCA | -0.0794 |
| CGGGGGCA | -0.318 |
| GTATGGAA | -0.0401 |
| GAGCCGCC | -0.217 |
| CATCAGAA | 0.00838 |
| CGGACAGA | 0.302 |
| ATGCGTGA | 0.167 |
| ACAAAACC | 0.239 |
| GACAAACA | 0.456 |
| CGAGGTAG | -0.251 |
| ACAAAAAG | 0.216 |
| GATCTGTA | -0.0087 |
| GGAAGACA | 0.251 |
| CTGGTCCC | -0.218 |
| CGTATGTA | 0.148 |
| ATATATTG | -0.172 |
| ATGTCGAG | 0.162 |
| ACGGACAC | 0.344 |
| TATGACAA | 0.408 |
| GTAATATA | 0.191 |
| GAGGACCA | -0.184 |
| CCCAGCAC | -0.148 |
| GCAGGATA | -0.224 |

| Sequence | PBM E-score |
| --- | --- |
| AAATGTGG | 0.147 |
| CAGGACAC | 0.407 |
| CTCCGAGA | 0.152 |
| GGACATAA | 0.477 |
| CATTGTCG | 0.21 |
| TATGTAAA | 0.0978 |
| ATCAGACA | 0.173 |
| GGGACCCA | -0.139 |
| CCACATAC | 0.0664 |
| GATAGACA | 0.331 |
| GCACGACA | -0.045 |
| CTGAGCTC | 0.0318 |
| CGAGTGGC | -0.181 |
| ACACTAAC | 0.119 |
| CAGCAGAC | 0.0732 |
| ACATTTTA | 0.377 |
| AGTCGCTA | -0.0278 |
| AAAGGACG | 0.032 |
| ATAGTTTG | 0.274 |
| GACAGACC | 0.0373 |
| ATGTCGTG | 0.337 |
| TACATTGA | 0.105 |
| TCTAGCAA | 0.0862 |
| CGATTAAA | 0.0941 |
| GACTCCCC | -0.207 |

| Sequence | PBM E-score |
| --- | --- |
| CGTGTGTC | 0.0945 |
| CCAAAGAG | -0.0341 |
| TGCGACAA | 0.338 |
| ACAAGAGG | -0.011 |
| ACAAATCG | 0.276 |
| CGCTCTGC | -0.112 |
| GGGAAAAA | 0.185 |
| TCAGTACA | 0.319 |
| CAGCCTAC | -0.125 |
| ATAGCATG | -0.207 |
| ATTAGGGA | 0.0137 |
| CATAAAGC | -0.057 |
| GTCGCGAA | 0.141 |
| AAATAGCA | -0.00406 |
| ACAAATCC | 0.265 |
| TATAATCA | 0.169 |
| AATGACAC | 0.213 |
| TCTAAAGA | 0.205 |
| GTCGACAC | 0.141 |
| ATGAGACG | -0.109 |
| AATTTCAG | 0.127 |
| AATTTTGT | 0.34 |
| ATAAAGCC | -0.151 |
| CTCCGACA | 0.174 |
| CATTGCGA | -0.0316 |

| Sequence | PBM E-score |
| --- | --- |
| CACCCGTA | -0.0199 |
| GACAGGAC | 0.17 |
| CGATGACG | -0.158 |
| CATGTCTA | 0.268 |
| CCATTTAC | 0.0112 |
| GAGCCCGA | -0.128 |
| AACTTGTG | 0.132 |
| GGTCGCAA | -0.11 |
| CGTAGCTA | -0.123 |
| ACAAACGA | 0.331 |
| ACCCGTTA | 0.00896 |
| CGAGTTGA | 0.0114 |
| CGACAGGC | -0.152 |
| TCGGCCGA | 0.31 |
| GCCGACGC | 0.0201 |
| ATTCCGGA | 0.313 |
| CAAGTCCG | 0.0478 |
| CAGCAAAA | 0.0953 |
| ATTCGTCC | 0.323 |
| ACAGCCTG | -0.0349 |
